# PrPC TRFRET = inhibitors of human cell surface prion protein PrPC, primary screen, cell-based, TR-FRET | Major prion protein (Homo sapiens), P04156 | TR-FRET read-out | inhibition, % at 13.8 µM | actives 0.43% (n = 370,000) | AID 720596, 2013; in the data active = inhibition above about 24%; also: 0% = median of the test wells and 100% = reference compound wells
# PrP 5UTR inh = inhibition of PrP 5' UTR reporter expression. actives 0.35% (n = 340,000). cell-based PrP 5' UTR mRNA reporter, plate reader. inhibition, % (concentration not given with the values); in the data active = inhibition above about 52%; also: 0 = median of the neutral control wells
# Mtb FBA inh = Mtb FBA enzyme inhibitors, primary screen, biochemical, fluorescence, strain H37Rv. Fructose-bisphosphate aldolase (Mycobacterium tuberculosis (strain ATCC 25618 / H37Rv)), …. purified M. tuberculosis FBA, fluorescence read-out. inhibition, % at 1 µM. actives 2.3% (n = 360,000);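 also: 0% = vehicle and 100% = reference inhibitor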
# Target sequence (P9WQA3 whole entry, looked up): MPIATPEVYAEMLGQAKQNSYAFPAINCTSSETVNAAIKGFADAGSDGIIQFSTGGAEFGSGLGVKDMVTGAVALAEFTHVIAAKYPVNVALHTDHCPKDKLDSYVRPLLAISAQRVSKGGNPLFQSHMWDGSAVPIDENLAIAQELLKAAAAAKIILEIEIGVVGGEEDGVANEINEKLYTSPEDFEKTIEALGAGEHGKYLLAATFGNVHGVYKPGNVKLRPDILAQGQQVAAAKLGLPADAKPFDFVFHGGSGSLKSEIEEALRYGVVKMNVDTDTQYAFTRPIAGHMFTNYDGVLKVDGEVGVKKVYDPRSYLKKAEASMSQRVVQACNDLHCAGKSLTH
# GDH-TPI counter-1 = GDH-TPI coupling enzyme inhibitors, primary screen, artefact control for M. tuberculosis FBA inhibitor project, biochemical, absorbance, full deck | inhibition, % at 4.8 µM | actives 1.2% (n = 360,000) | GDH-TPI coupled enzyme counterscreen, NADH absorbance; in the data active = inhibition above about 30%;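 also: 0% = DMSO wells and 100% = wells lacking the enzyme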
# Mtb hypoxia rep = PubChem AID 1159583. M. tuberculosis hypoxia-regulated fluorescent reporter, fluorescence. fluorescence inhibition, % (concentration not given with the values). actives 0.1% (n = 300,000); in the data active = fluorescence inhibition mostly above about 23%, no sharp cut-off; inactive = mostly below about 17%
# Yp Topo-I inh = Yersinia pestis topoisomerase I inhibitors, primary screen, biochemical, cleavage product accumulation, plate reader, single point; DNA topoisomerase I (Yersinia pestis CO92); Y. pestis Topo-I cleavage product accumulation; actives 0.064% (n = 360,000); activity, % at 10 µM; in the data active = activity above about 50%, passing the limit was not always enough
# Mtb FBA confirm = M. tuberculosis aldolase blockers, biochemical, fluorescence, strain H37Rv, confirmation | shares compounds with Mtb FBA inh | purified M. tuberculosis FBA, fluorescence read-out | inhibition, % at 1 µM | actives 78% (n = 5,600) | AID 651616, 2012;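 also: 0% = vehicle wells and 100% = reference inhibitor wells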
# GDH-TPI counter-2 = GDH-TPI coupling enzyme inhibitors, artefact control for M. tuberculosis FBA inhibitor project, biochemical, fluorescence, high throughput; inhibition, % at 1 µM; actives 81% (n = 5,600); shares compounds with Mtb FBA inh; GDH-TPI coupled enzyme counterscreen; in the data active = inhibition above about 10%
# GDH-TPI dose = GDH-TPI coupling enzyme inhibitors, dose response, artefact control for M. tuberculosis FBA inhibitor project, biochemical, fluorescence, IC50; GDH-TPI coupled enzyme assay, artifact counterscreen; actives 79% (n = 170); IC50, µM; AID 652145, 2013; shares compounds with Mtb FBA inh; call rule not given here
# Numbers without * were called inactive; x = no result shown; + = active, no number. An excerpt weighted towards active compounds, which were near 3.8% of everything screened. Rule as the data show it, unless noted: active = inhibition above about 27%; inactive = the rest.
SMILES,PrPC TRFRET,PrP 5UTR inh,Mtb FBA inh,GDH-TPI counter-1,Mtb hypoxia rep,Yp Topo-I inh,Mtb FBA confirm,GDH-TPI counter-2,others
COc1ccccc1CC(=O)Nc1ccc2c(C)cc(=O)oc2c1,-5,-33,37*,22,3,-3,101*,82*,
CCCCCC(=O)Nc1ccc2oc(-c3cncc(Br)c3)nc2c1,-3,x,2,-5,6,5,x,x,
COCc1nnc(NC(=O)c2ccccc2Oc2ccccc2)s1,4,-7,73*,8,2,-14,158*,119*,
CCc1ccc(OCC(=O)NN=Cc2cc([N+](=O)[O-])ccc2N2CCOCC2)cc1,x,x,x,x,-1,x,x,x,
Cc1ccc2nc(CNC(=O)C3CCC(=O)N(Cc4ccccc4F)C3)cn2c1 (stereo unspecified),4,-15,18,10,0,13,x,x,
Cc1ccc2cc(C#N)c(NCCNC(=O)C3CCC3)nc2c1C,-1,-17,52*,-1,2,0,2,-2,
CCC(=O)N/C(N)=N/c1nc(C)c2cc(OC)ccc2n1,-4,-46,40*,6,2,-6,+,+,
COc1ccc2nc(/N=C(\N)NC(=O)C(C)(C)C)nc(C)c2c1,-3,-82,46*,5,x,6,10,-4,GDH-TPI dose=3.6*
NC(=O)c1ccccc1NCC(=O)c1ccc(Cl)cc1,5,-8,43*,0,6,57*,159*,124*,
O=C(CNC(=O)C1COc2ccccc2O1)NN=Cc1ccc(Br)cc1 (stereo unspecified),x,x,x,x,0,x,x,x,
Cc1[nH]n2c(=O)c3c(nc2c1-c1ccccc1)CCC3,-5,-18,28*,12,x,-3,131*,97*,
COc1ccc(N2C(=O)CSC2c2cccc(F)c2)cc1 (stereo unspecified),0,x,39*,-5,5,-1,181*,154*,
CCOC(=O)CSc1nc(C)c2cc(OC)ccc2n1,-2,-17,49*,7,3,9,64*,36*,
Cc1cc(C)c2ccc(C=NO)nc2c1O,x,x,x,x,5,x,x,x,
Cc1cc(C)c2c(n1)nn1c(C)c(CCC(=O)NCc3ccco3)c(C)nc21,-5,1,30*,2,6,6,71*,48*,
COC(=O)c1cc(-c2c(C)oc3cc(OC)ccc3c2=O)c(C)o1,3,5,-3,-7,3,1,x,x,
CCc1ccccc1NC(=O)CNC(=O)c1cc(C2CC2)nc2c1cnn2C(C)C,-4,-9,37*,5,3,27,+,+,
COCCN=C1OC(=O)N2C(=O)C3=C4C(CC5C(=O)N(c6ccccc6)C(=O)C5C4[C@@]12Cc1ccccc1)C1C(=O)N(c2ccccc2)C(=O)C1C3C (stereo partly specified),x,x,x,x,17,x,x,x,
O=C(CNC(=O)c1cccc(F)c1)NN=Cc1cccnc1,x,x,x,x,-4,x,x,x,
O=C(COc1ccc2c3c(c(=O)oc2c1)CCCC3)NCCCn1ccnc1,-3,-56,29*,6,2,11,+,194*,
O=C(O)c1cc(O)ccc1O,7,-13,87*,4,x,2,4,-5,
CC(C)CC1COCCS(=O)(=O)N1Cc1cccc(F)c1 (stereo unspecified),x,x,x,x,14,x,x,x,
COc1cccc(NC(=O)NNC(=O)COc2ccc3ccccc3c2)c1,5,-5,37*,10,0,-5,+,+,
CCCn1nc2cc(C(=O)NCCc3ccc(C)cc3)ccc2c1OCC,1,1,55*,4,11,26,64*,67*,
C=CCN1c2ccccc2[C@]23CC(C(=O)OC)N(C(=O)CC(C)C)C2=NC(C(=O)OC)=C(C(=O)OC)C13 (stereo partly specified),x,x,x,x,-2,x,x,x,
SMILES,PrPC TRFRET,PrP 5UTR inh,Mtb FBA inh,GDH-TPI counter-1,Mtb hypoxia rep,Yp Topo-I inh,Mtb FBA confirm,GDH-TPI counter-2,others
CN(C)c1ncccc1-c1nc2ccccc2s1,-2,-17,30*,13,11,8,31*,17*,
CC1OC(Oc2c(-c3ccc(O)c(O)c3)oc3cc(O)cc(O)c3c2=O)C(O)C(O)C1O (stereo unspecified),x,x,x,x,7,x,x,x,
C[C@H]1CN([C@@H](C)CO)C(=O)c2cc(/C=C/c3ccccc3)cnc2O[C@H]1CN(C)C(=O)c1cccc(F)c1,-7,x,64*,3,x,5,66*,58*,
c1coc(-c2ccnc(-n3cccc3)n2)c1,0,-26,31*,2,15,1,147*,129*,
CCN(CC)c1ccc(C2Nc3cccc4cccc(c34)N2)cc1,-6,-56,0,26,x,-35,x,x,
Cc1ccc2nc(-c3ccc(NC(=O)COC(=O)c4cncc(Br)c4)cc3)sc2c1,0,-19,40*,14,8,-2,33*,26*,
O=C(Nc1cccnc1)c1cc2c(s1)-c1ccccc1OC2,-7,-22,73*,37*,-8,2,71*,54*,
CNc1ccc(-c2cccc(C(C)=O)c2)cn1,-2,x,1,15,x,6,x,x,
CCC1SC(=NN=Cc2ccco2)N(Cc2ccccc2C)C1=O (stereo unspecified),x,x,x,x,4,x,x,x,
C(/C=C/c1ccccc1)=NNc1nc2ccccc2[nH]1,x,x,x,x,0,x,x,x,
O=C(CSCc1ccccc1)Nc1ccc2c(c1)C(=O)NC2=O,6,-34,0,10,-5,9,x,x,
O=C(CSc1nnc(-c2ccccc2)n1-c1ccccc1)Nc1cccc2ccccc12,7,x,x,x,x,x,x,x,
C=CCOc1c2ccc(C(=O)NCc3ccc(OC)cc3)cc2nn1C,-1,-34,15,-2,9,5,x,x,
CC(=O)c1ccc(N2CCCCC2)c(F)c1,6,-12,4,13,15,-8,x,x,
CN(C(=O)C(C)(C)C)[C@H]1C[C@H]2c3[nH]c4ccccc4c3CCN2C(=O)[C@H]1CO,-6,x,79*,21,x,-7,+,+,

# Screening data deposited in PubChem BioAssay by several laboratories.
